PubChem BioAssay (NCI)
This is part of a sample that, as a whole, favours compounds with a hit. Of some 79,000 tested, about 15% had one in any assay. Active and inactive are the calls of the source. Cut-off read from the data, not from the text of the source: active = growth inhibition above about 70%; inactive = the rest.

Legend:
[1] = NCI Yeast Anticancer Drug Screen. Data for the rad52 strain (AID 147);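 note: 0% = growth of vehicle-treated control cultures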; conditions: S. cerevisiae rad52 mutant growth inhibition, hits give high values
How it was run: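 Read-out: growth inhibition versus vehicle-treated controls. Cells were a DNA repair-deficient yeast strain treated with compounds.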

[2] = NCI Yeast Anticancer Drug Screen. Data for the rad50EPP+ strain (AID 151);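 note: 0% = growth of vehicle-treated control cultures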; conditions: S. cerevisiae rad50 mutant strain, hits give high values
How it was run: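 Growth inhibition read against vehicle controls in rad50EPP+ yeast, a strain altered in DNA damage repair, after compound exposure.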

[3] = NCI Yeast Anticancer Drug Screen. Data for the mgt1 strain (AID 153); conditions: S. cerevisiae mgt1 mutant growth inhibition, hits give high values
How it was run: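 mgt1 yeast grown with test compound; read-out is growth inhibition versus vehicle-treated cultures.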

[4] = NCI Yeast Anticancer Drug Screen. Data for the rad50 strain (AID 155);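 note: 0% = growth of vehicle-only cultures of the same strain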; conditions: S. cerevisiae rad50 strain growth inhibition, hits give high values
How it was run: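 Growth of the mutant yeast was measured after compound exposure and referenced to vehicle-treated cultures.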

[5] = NCI Yeast Anticancer Drug Screen. Data for the mec2-1 strain (AID 157); conditions: S. cerevisiae mec2-1 strain, hits give high values
How it was run: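 Yeast mec2-1 mutant treated with compound. Readout: growth inhibition vs vehicle controls.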

[6] = NCI Yeast Anticancer Drug Screen. Data for the rad14 strain (AID 159);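 note: 0% = growth of vehicle-treated control cultures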; conditions: S. cerevisiae rad14 strain growth inhibition, hits give high values
How it was run: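 Here, inhibition of yeast growth was measured after compound exposure, using a strain with a genetic defect in DNA damage repair and vehicle-treated cultures as the reference.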

[7] = NCI Yeast Anticancer Drug Screen. Data for the sgs1 mgt1 strain (AID 161);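 note: 0% = growth of cultures given vehicle only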; conditions: S. cerevisiae sgs1 mgt1 strain, hits give high values
How it was run: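 Read-out: growth inhibition vs vehicle controls. Cells: mutant yeast strain deficient in DNA damage repair.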

[8] = NCI Yeast Anticancer Drug Screen. Data for the CLN2oe strain (AID 163);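 note: 0% = growth of vehicle-only control cultures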; conditions: S. cerevisiae CLN2oe strain, hits give high values
How it was run: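 Read-out: yeast growth inhibition, expressed relative to vehicle-only controls. The strain bears an engineered cell-cycle alteration.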

[9] = NCI Yeast Anticancer Drug Screen. Data for the cln2 rad14 strain (AID 165);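 note: 0% = growth equal to vehicle treated cultures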; conditions: S. cerevisiae cln2 rad14 strain, hits give high values
How it was run: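 cln2 rad14 yeast strain; compound exposure; growth inhibition read vs vehicle controls.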

[10] = NCI Yeast Anticancer Drug Screen. Data for the bub3 strain (AID 167); conditions: S. cerevisiae bub3 mutant strain, hits give high values
How it was run: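 Whole-cell yeast assay. The mutant strain was incubated with compounds, and growth inhibition was determined by comparison with vehicle-treated cells.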

[11] = NCI Yeast Anticancer Drug Screen. Data for the wt2 strain (AID 169);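 note: 0% = growth of vehicle-treated yeast cultures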; conditions: S. cerevisiae wt2 strain growth inhibition, hits give high values
How it was run: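 Read-out: growth inhibition versus vehicle-treated control cultures after compound exposure of the yeast strain.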

[12] = NCI Yeast Anticancer Drug Screen. Data for the mlh1 strain (AID 171);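 note: 0% = growth of vehicle-treated control cultures of the same strain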; conditions: S. cerevisiae mlh1 strain growth inhibition, hits give high values
How it was run: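 Read-out: growth inhibition versus vehicle controls. Strain: engineered yeast with a defined DNA repair or cell cycle defect, compound-treated.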

[13] = NCI Yeast Anticancer Drug Screen. Data for the sgs1 strain (AID 173);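 note: 0% = growth of vehicle-only control cultures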; conditions: S. cerevisiae sgs1 mutant, hits give high values
How it was run: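 Read-out: yeast growth inhibition relative to vehicle controls, following compound exposure of a strain with a defined DNA repair/cell cycle alteration.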

[14] = NCI Yeast Anticancer Drug Screen. Data for the mlh1 rad18 strain (AID 175); conditions: S. cerevisiae mlh1 rad18 strain growth inhibition, hits give high values
How it was run: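 Yeast w/ defined DNA-repair lesions; compound exposure; growth vs vehicle controls → % inhibition.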

[15] = NCI Yeast Anticancer Drug Screen. Data for the rad18 strain (AID 177); conditions: S. cerevisiae rad18 mutant growth inhibition, hits give high values
How it was run: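 Readout: growth inhibition vs vehicle controls. Cells: genetically altered yeast strain, DNA repair defect.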

[16] = NCI Yeast Anticancer Drug Screen. Data for the wt1 strain (AID 149);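 note: 0% = growth of vehicle-treated wt1 cultures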; conditions: S. cerevisiae wt1 strain (SPY 50644) growth inhibition, hits give high values
How it was run: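 Measured: growth of wt1 yeast under compound versus vehicle treatment, reported as inhibition.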

[17] = at 5.0 µM (retest, dose inferred, filed as 0.5)
[18] = at 50.0 µM (retest, dose inferred, filed as 5.0)

Measured: growth inhibition

CCCCCCCCCCNC(=O)OCC
active: [1]; at 100.0 µM 98% | [2]; at 100.0 µM 81% | [3]; at 100.0 µM 99% | [4]; at 50.0 µM 84.5% | [4]; at 100.0 µM 99% | [5]; at 50.0 µM 93.5% | [5]; at 100.0 µM 100% | [6]; at 100.0 µM 99% | [7]; at 50.0 µM 83.7% | [8]; at 100.0 µM 99% | [9]; at 50.0 µM 98.3% | [10]; at 50.0 µM 95.3% | [10]; at 100.0 µM 99% | [11]; at 100.0 µM 99% | [12]; at 100.0 µM 99% | [13]; at 100.0 µM 99% | [14]; at 50.0 µM 95% | [15]; at 100.0 µM 99%
inactive: [1]; at 1.2 µM 0% | [1]; at 3.7 µM 1% | [1]; at 11.0 µM 11% | [1]; at 33.0 µM 37% | [2]; at 1.2 µM 1% | [2]; at 3.7 µM 9% | [2]; at 11.0 µM 28% | [2]; at 33.0 µM 68% | [3]; at 1.2 µM -2% | [3]; at 3.7 µM -11% | [3]; at 11.0 µM 4% | [3]; at 33.0 µM 28% | [4]; at 1.2 µM 1% | [4]; at 3.7 µM 9% | [4]; [17] 1% | [4]; at 11.0 µM 24% | [4]; at 33.0 µM 40% | [4]; [18] 22% | [5]; at 1.2 µM -7% | [5]; at 3.7 µM -5% | [5]; [17] -7% | [5]; at 11.0 µM -6% | [5]; at 33.0 µM 7% | [5]; [18] 28% | [6]; at 1.2 µM -4% | [6]; at 3.7 µM -4% | [6]; at 11.0 µM -3% | [6]; at 33.0 µM 8% | [7]; [17] -2% | [7]; [18] 56% | [8]; at 1.2 µM 0% | [8]; at 3.7 µM 0% | [8]; at 11.0 µM 4% | [8]; at 33.0 µM 12% | [9]; [17] -55% | [9]; [18] 15% | [10]; at 1.2 µM 2% | [10]; at 3.7 µM -18% | [10]; [17] -21% | [10]; at 11.0 µM 9% | [10]; at 33.0 µM 8% | [10]; [18] 4% | [11]; at 1.2 µM -3% | [11]; at 3.7 µM -3% | [11]; at 11.0 µM 1% | [11]; at 33.0 µM 38% | [12]; at 1.2 µM -3% | [12]; at 3.7 µM 2% | [12]; at 11.0 µM 1% | [12]; at 33.0 µM 20% | [13]; at 1.2 µM -1% | [13]; at 3.7 µM -1% | [13]; at 11.0 µM 7% | [13]; at 33.0 µM 59% | [14]; [17] -15% | [14]; [18] 68% | [15]; at 1.2 µM 0% | [15]; at 3.7 µM 1% | [15]; at 11.0 µM 18% | [15]; at 33.0 µM 11%

CSC(=S)Nc1cccc(C)n1
active: [4]; [17] 88% | [4]; [18] 99% | [4]; at 100.0 µM 79% | [5]; [17] 70% | [5]; [18] 99% | [10]; at 100.0 µM 74% | [14]; [18] 99% | [14]; at 50.0 µM 70.1%
inactive: [1]; at 1.2 µM -6% | [1]; at 3.7 µM -5% | [1]; at 11.0 µM -3% | [1]; at 33.0 µM 23% | [1]; at 100.0 µM 63% | [16]; at 1.2 µM -35% | [16]; at 3.7 µM -24% | [16]; at 11.0 µM -25% | [16]; at 33.0 µM -15% | [16]; at 100.0 µM 3% | [3]; at 1.2 µM -52% | [3]; at 3.7 µM -29% | [3]; at 11.0 µM -11% | [3]; at 33.0 µM 16% | [3]; at 100.0 µM 59% | [4]; at 1.2 µM -25% | [4]; at 3.7 µM -4% | [4]; at 11.0 µM -11% | [4]; at 33.0 µM 28% | [4]; at 50.0 µM 41.8% | [5]; at 1.2 µM -61% | [5]; at 3.7 µM -61% | [5]; at 11.0 µM -58% | [5]; at 33.0 µM -36% | [5]; at 50.0 µM 31.6% | [5]; at 100.0 µM 34% | [6]; at 1.2 µM -19% | [6]; at 3.7 µM -15% | [6]; at 11.0 µM 9% | [6]; at 33.0 µM 2% | [6]; at 100.0 µM 50% | [7]; [17] -18% | [7]; [18] 29% | [7]; at 50.0 µM 45% | [8]; at 1.2 µM -24% | [8]; at 3.7 µM -8% | [8]; at 11.0 µM -13% | [8]; at 33.0 µM 12% | [8]; at 100.0 µM 24% | [9]; [17] 9% | [9]; [18] 65% | [9]; at 50.0 µM 38.2% | [10]; at 1.2 µM -9% | [10]; at 3.7 µM -16% | [10]; [17] 39% | [10]; at 11.0 µM -3% | [10]; at 33.0 µM 15% | [10]; [18] 63% | [10]; at 50.0 µM 54% | [11]; at 1.2 µM -29% | [11]; at 3.7 µM -30% | [11]; at 11.0 µM -31% | [11]; at 33.0 µM -10% | [11]; at 100.0 µM 31% | [12]; at 1.2 µM -42% | [12]; at 3.7 µM -40% | [12]; at 11.0 µM -35% | [12]; at 33.0 µM -12% | [12]; at 100.0 µM 66% | [13]; at 1.2 µM -47% | [13]; at 3.7 µM -49% | [13]; at 11.0 µM -32% | [13]; at 33.0 µM -6% | [13]; at 100.0 µM 62% | [14]; [17] 55% | [15]; at 1.2 µM -20% | [15]; at 3.7 µM -15% | [15]; at 11.0 µM -22% | [15]; at 33.0 µM 9% | [15]; at 100.0 µM 69%
